Screens (PubChem BioAssay)
The sample as a whole holds a higher share of hits than the screen did.
Dicer processing = inhibitors of human Dicer processing of pre-microRNA. Q9UPY3. cat-ELCCA pre-miR-21 Dicer processing, chemiluminescence; active compounds read high. z-score at 25 µM. 47,000 tested, 6% active; in the data active = z-score above about 3, passing the limit was not always enough;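 also: higher signal means more uncleaved substrate so more Dicer inhibition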
Hits are given with their value; – = inactive.

SMILES	Dicer processing
CC1CCC(C(C)C)C(NCc2ccccc2)C1 (stereo unspecified)	–
Cn1c(N2C(=O)CC(Cc3ccc(Cl)cc3)C2=O)nc2ccccc21 (stereo unspecified)	–
CCOc1ccc(C2c3c(oc4ccccc4c3=O)C(=O)N2c2ccc(C)cn2)cc1OCC (stereo unspecified)	–
COc1ccc(N2CCN(CC(O)COC3C4(C)CCC(C4)C3(C)C)CC2)cc1 (stereo unspecified)	–
O=C(O)c1c(-c2ccccc2)nnc2ccccc12	–
Cc1cc(=O)n2c(n1)NC(=NCc1ccccc1)NC2c1cccnc1 (stereo unspecified)	–
Cc1cc(C)nc(NS(=O)(=O)c2ccc(NC(=O)Nc3ccc(OCc4ccccc4)cc3)cc2)n1	–
Cc1cc(Cc2ccc(N)c(C)c2)ccc1N	–
Cc1ccc(C(=O)O)c2c1N[C@H](c1cccc(Cl)c1)C1CC=CC21 (stereo partly specified)	–
COC(=O)CSc1nc(NC(C)=O)nc(C)c1Br	3.1
O=C(NCCCN1CCN(Cc2ccccc2)CC1)c1cn2cc(C(F)(F)F)cc(Cl)c2n1	–
CN1C(=O)c2cccc3c(S(=O)(=O)Nc4ccc(C(=O)O)c(O)c4)ccc1c23	–
NNC(=O)c1ccc([N+](=O)[O-])cc1Cl	–
CC(=O)/C(N=Nc1ccc(C)cc1[N+](=O)[O-])=C(\C)O	3.2
NC(=O)C1(N2CCCCC2)CCN(S(=O)(=O)c2ccc3c(c2)OCC3)CC1	–
Cc1ccc(C2CC(C(F)(F)F)n3nc(C(=O)N(C)Cc4c(C)nn(C)c4C)cc3N2)cc1 (stereo unspecified)	–
Cc1ccc(C2Nc3ccccc3NC3=C2C(=O)CC(C)(C)C3)c(O)c1 (stereo unspecified)	–
O=C(Nc1c(Cl)cccc1Cl)Oc1ccc(F)cc1Cl	–
CC(C)n1c(Oc2ccc(F)cc2)nc2c1c(=O)n(C)c(=O)n2C	–
COc1ccc(NC(=O)c2c(NC(=O)c3ccco3)sc3c2CCC3)cc1	3.3
Cc1ccc2oc(-c3ccc(C(C)C)cc3)c(O)c(=O)c2c1	–
O=S(=O)(c1sc(Br)cc1Br)N1CCCC1	–
COc1cc(Cl)cc(OC)c1NC(=S)N1CCN2C(=O)c3ccccc3C21c1ccccc1 (stereo unspecified)	–
O=C(Oc1ccc2c(c1)oc(=O)c1ccccc12)c1ccco1	–
Cn1nccc1NC(=S)Nc1ccc(Cl)cc1	4
SMILES	Dicer processing
Cc1cccc(C(=O)Oc2ccc3oc(=O)sc3c2)c1	5.55
COc1cccc(C(=O)/C=c2\[nH]c(=O)/c(=C\c3ccccc3)s2)c1	–
CC(c1ccccc1)n1c(SCC(=O)c2ccc(F)cc2)n[nH]c1=O (stereo unspecified)	–
O=C(OCC1CC1)c1cnc(Sc2ccccn2)nc1C(F)(F)F	–
CCOC(=O)NC(Nc1cccc(C)c1)(C(=O)OCC)C(F)(F)F (stereo unspecified)	–
CCc1sc(C(C)(C)C)cc1NC(=O)c1ccccc1	–
O=C(CSc1ncn[nH]1)c1ccc(Cl)cc1	–
COc1ccc(C2C(C#N)=C3N=C(N)c4ccccc4N3C3=C2C(=O)CC(C)(C)C3)cc1 (stereo unspecified)	–
Cc1ccc2nc(/C=C/c3ccco3)oc(=O)c2c1	10.7
COc1cc(/C=N/N)cc(OC)c1OC	–
COC(=O)c1c(C)oc2ccc(OC(C)C(=O)OC)cc12 (stereo unspecified)	–
Cc1c(Cc2ccccc2Cl)c(NCCCn2ccnc2)n2c(nc3ccccc32)c1C#N	–
CC(=O)c1ccc(N/C=C/C(=O)c2ccc(F)cc2)cc1	–
O=C(Nc1ccccc1)NC1CCS(=O)(=O)C1 (stereo unspecified)	–
O=C(O)c1cnn2c(C(F)F)cc(-c3ccc(F)cc3)nc12	–
CCN(CC)c1ccc(C2CC(=O)C3=C(C2)Nc2ccccc2NC3c2ccco2)cc1 (stereo unspecified)	8.2
CCOC(=O)C1=C(C)NC(=O)N(C(C)=O)C1c1ccccc1 (stereo unspecified)	–
O=C(O)CCSc1nc2ccccc2n1Cc1ccccc1	–
NC(N)=N/C(N)=N/c1nc(-c2ccccc2)cs1	–
Cc1cc(=O)n2c(n1)NC(Nc1ccccc1)=NC2c1ccccc1 (stereo unspecified)	–
CSc1nc(N)c(C#N)n1Cc1ccco1	–
Cc1ccc(C(=O)Oc2ccc3oc(=O)sc3c2)cc1	5.08
CC1CN(c2nc3ccccc3nc2SCC(=O)N2CCOCC2)CC(C)O1 (stereo unspecified)	–
CCOC(=O)Cn1c(=O)c(C(=O)NC(=O)OCC)cn(Cc2ccccn2)c1=O	–
O=C(O)c1ccc(Nc2ccnc3cc(Cl)ccc23)cc1	–
SMILES	Dicer processing
O=C(CSc1nc2ccccc2nc1N1CCOCC1)N1CCN(c2ccccc2)CC1	–
COc1ccc(Nc2ccccc2C(C)C)c(C(=O)O)c1	–
CN(C)c1ccc(NC(=O)c2ccc(Cl)cc2)cc1C(=O)O	–
Cc1ccc2cccc(NS(=O)(=O)c3ccccc3)c2n1	–
COc1ccc(NC(=O)Nc2cncc(C#Cc3ccccc3)c2)cc1	–
Cc1cc(C)c2nc(C3C(=O)c4ccccc4C3=O)ccc2c1	–
N#CC1=C2N=C(N)c3ccccc3N2C2=C(C(=O)CC(c3ccccc3)C2)C1c1cccnc1 (stereo unspecified)	–
Nc1cc(=O)[nH]c2nnc(SCCc3ccccc3)n12	4.1
CN1CCc2c(sc3c2C(=O)NC(c2cc(Br)ccc2O)N3)C1 (stereo unspecified)	–
O=c1[nH]c2ccccc2n1Cc1ccc(Cl)cc1	–
CCCS(=O)(=O)N1CCN(C2CCN(C(=O)OCC)CC2)CC1	–
Cc1ccc(S(=O)(=O)N/N=C/c2ccc3ccccc3c2O)cc1	3.25
c1ccc(C2CCCC(c3ccccc3)S2)cc1 (stereo unspecified)	4.8
COc1ccc(C2c3c(oc4cc(C)c(C)cc4c3=O)C(=O)N2c2ccc(C)cn2)cc1OC (stereo unspecified)	–
O=C(CC1(O)C(=O)Nc2ccccc21)CC1(O)C(=O)Nc2ccccc21 (stereo unspecified)	–
N[C@@H](Cc1cc(I)c(Oc2ccc(O)c(I)c2)c(I)c1)C(=O)O	3.25
CC1=C(C(=O)OC2CCCCC2)C(c2ccccc2)C2=C(CC(C)(C)CC2=O)N1 (stereo unspecified)	–
COc1ccc(/C=C2/C(=O)Nc3ccccc32)cc1	–
CCOc1c(N2CCOCC2)c(=O)c1=O	–
CCOC(=O)C(=CNc1ccc(F)c(C#N)c1)C(=O)OCC	3.4
Cn1c(-c2ccc(F)cc2)cnc1NCc1cc(Br)ccc1F	3.13
c1ccc(-c2nc(NC3CCCCC3)c3ccccc3n2)cc1	–
